From PubChem
RORg inh: blocks mouse ROR gamma transcriptional activity | Drosophila S2 Gal4-RORgamma UAS-luciferase reporter, 20 h | Potency, µM (highest dose often 53.6 µM), actives largely listed as inhibitors | AID 2551 | 310,000 compounds, 5.4% hits; further: nearly all actives have a fitted effect of over 60% in size
Target sequence (P51450 whole entry, looked up, the tested form may be a part): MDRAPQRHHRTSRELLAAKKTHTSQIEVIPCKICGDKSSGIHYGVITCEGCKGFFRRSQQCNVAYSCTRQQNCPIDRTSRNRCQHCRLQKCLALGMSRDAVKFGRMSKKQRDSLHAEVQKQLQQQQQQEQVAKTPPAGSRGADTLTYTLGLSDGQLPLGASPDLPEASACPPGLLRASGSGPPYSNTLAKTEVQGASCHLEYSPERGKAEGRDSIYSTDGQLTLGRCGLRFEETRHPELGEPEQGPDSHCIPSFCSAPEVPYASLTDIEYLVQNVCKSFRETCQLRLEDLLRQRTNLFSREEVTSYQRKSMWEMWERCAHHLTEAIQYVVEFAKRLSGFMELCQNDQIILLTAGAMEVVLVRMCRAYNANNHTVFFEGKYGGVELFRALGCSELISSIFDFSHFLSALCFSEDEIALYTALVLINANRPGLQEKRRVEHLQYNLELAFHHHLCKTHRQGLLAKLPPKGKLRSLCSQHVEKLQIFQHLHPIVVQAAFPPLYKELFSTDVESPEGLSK
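A Gal4/UAS one-hybrid system in insect cells: metallothionein-promoter Gal4–ROR gamma fusion plus Photinus luciferase reporter. Copper sulfate 700 uM final, 20 hr ambient incubation, luminescent detection after 10 min with reagent.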
ELG1 DNA repair: ELG1-dependent DNA repair inhibition; 330,000 compounds, 2.3% hits; Potency, µM (doses to about 46.1 µM), most hits filed as inhibitors; HEK293T ELG1-luciferase reporter, luminescence, 16 h; DNA damage induced by 5-fluorouridine; further: nearly all actives have a fitted effect of over 55% in size
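Quantitative HTS, concentration-response format. 2,000 cells/well co-treated with 5-fluorouridine and compound, 16 hr in 5% CO2 at 37 °C; ONE-Glo luminescence read after 30 min.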
TDP1 cell noCPT: qHTS for Inhibitors of human tyrosyl-DNA phosphodiesterase 1 (TDP1): qHTS in cells in absence of CPT; DT40 Tdp1-/- hTDP1 cells, no CPT, ATP luminescence, 48 h; Potency, µM (top dose mostly 46.2 µM), most hits filed as inhibitors; 420,000 compounds, 15% hits; further: nearly all actives have a fitted effect of over 55% in size
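Growth kinetics read by CellTiter-Glo luminescence after ≥48 hr at 37 °C. Cells: DT40 Tdp1-/- stably carrying human TDP1, 400 per well, compound exposure in the absence of CPT (DMSO vehicle).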
IL-1B inflam inh: inflammasome signaling inhibition, IL-1 beta readout | THP-1 LPS/ATP IL-1B secretion, AlphaLISA, 16 h; active compounds read low | activity change, % at 57.5 µM | 360,000 compounds, 4.7% hits; in the data active means activity change below about -50%; inconclusive means mostly about -30% to -49%
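Secreted IL-1B measured by AlphaLISA bead assay after 16 h compound exposure of THP-1 cells; compounds (final up to 57.5 uM) added 1 h before LPS (250 ng/mL) and ATP (1.25 mM) stimulation; lower signal means less secretion.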
DT40 TDP1 CPT: growth inhibition of DT40 Tdp1-/-;hTDP1 cells with camptothecin (screen for TDP1 inhibitors); chicken DT40 Tdp1-/-;hTDP1 cells + 20 nM CPT, ATP luminescence, 48 h; Potency, µM (top dose mostly 46.2 µM), usual class: inhibitors; AID 686979; 420,000 compounds, 12% hits; further: nearly all actives have a fitted effect of over 55% in size
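Chicken DT40 Tdp1-/- cells stably complemented with human TDP1 were seeded at 400 cells/well in medium containing 20 nM camptothecin, exposed to pin-transferred compounds, and grown at 37 °C for at least 48 hr. Viability was read as ATP luminescence.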
Gal4-VP16 FLuc: Gal4-VP16 reporter inhibition counter-screen; Potency, µM (doses to about 53.6 µM), actives largely listed as inhibitors; 310,000 compounds, 3.5% hits; AID 2546; Drosophila S2 Gal4-VP16 UAS-luciferase, luminescence, 20 h;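 further: Gal4-VP16 expression switched on by copper sulfate through the metallothionein promoter; nearly all actives have a fitted effect of over 50% in size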
A number is an active result; - = inactive; ? = inconclusive; . = no result shown; [ ] = remark or other dose. Compounds with a hit are over-represented: about 21% of the library has one in this group of screens. Unless noted, the call rests on the fitted dose curve; in most records, active means well fitted curve in the direction sought with a large enough effect; inconclusive means small, poorly fitted or top-dose-only effect, or another doubt; inactive means no such curve, though single readings can be large; an effect the other way counts as inactive or inconclusive.

SMILES	RORg inh	ELG1 DNA repair	TDP1 cell noCPT	IL-1B inflam inh	DT40 TDP1 CPT	Gal4-VP16 FLuc
CCOC(=O)c1c(N)sc(C(=O)Nc2ccccc2)c1C	?	?	18µM	-	?	?
CCOC(=O)c1c(NC(=O)/C=C\C(=O)O)sc(C)c1-c1ccccc1	?	-	?	-99	?	-
CCN(CC)CCCNC(=O)C1CCC(CNS(=O)(=O)c2c(C)cc(C)cc2C)CC1 (stereo not drawn)	-	-	-	-	?	-
Cc1ccccc1CN1C(=O)c2ccccc2Sc2ccc(C(=O)N3CCCC3)cc21	.	.	16.4µM	.	20.6µM	.
CC(=O)c1ccc(Nc2nc(-c3sc(C)nc3C)cs2)cc1	.	.	1.8µM	-	2.1µM	.
CCOC(=O)C1CCN(C(=O)c2ccc(OCC(=O)Nc3ccc(OCC)cc3)c(OC)c2)CC1	.	-	16µM	-	21µM	.
Cc1ccc2cc(N)ccc2n1	-	-	-	-	-	-
Brc1ccc2ncnc(Nc3ccc(N4CCOCC4)cc3)c2c1	?	6.5µM	9.2µM	-	12µM	-
Cc1oc(-c2ccc(Cl)cc2)nc1CN1CCC(C(=O)NCc2ccco2)CC1	-	-	?	-	-	-
CC(Sc1ccc(S(=O)(=O)N2CCCCC2)cn1)C(N)=O (stereo not drawn)	.	.	-	-	-	.
COC(=O)c1cccc(NC(=O)Nc2ccc(Cl)c(Cl)c2)c1	?	?	?	-85	18µM	-
Cc1ccccc1Nc1oc(-c2ccccc2)nc1-c1ccccc1	-	.	.	.	.	-
COc1cccc(NC(=O)c2oc3ccccc3c2NC(=O)Cc2cccc(C)c2)c1	.	.	18µM	.	23µM	.
CCOc1ccc(CCNC(=O)c2cn(-c3cccc(OC)c3)c(=O)c3ccccc23)cc1	.	.	20.6µM	.	?	.
COc1ccccc1NC(=O)c1c(C)nn(-c2ccccc2)c1Cl	?	?	?	-	-	-
COc1ccc(CN2CCC2(C)C(=O)NCc2ccc3c(c2)OCO3)c2ccccc12 (stereo not drawn)	.	.	?	-	23µM	.
COc1ccc(NS(=O)(=O)c2cccc(C(=O)NN=Cc3cc(Br)c(O)c(Br)c3)c2)cc1	.	-	-	-	-	.
OC[C@H]1O[C@@H](c2nc(-c3ccc4[nH]ccc4c3)no2)[C@H](O)[C@@H](O)[C@H]1O	.	.	-	-	-	.
CC(=O)Nc1ccc(NC(=O)Nc2cccc(Cl)c2)cc1	-	?	-	-	-	-
Cc1ccc(F)cc1NS(=O)(=O)c1ccc(Cl)s1	.	-	?	-	-	.
COc1ccc(C(=O)N2CCC(C(=O)c3c(C)cc(C)cc3C)CC2)cc1	-	?	23.1µM	-	?	-
O=C(NCC1CC1)c1ccc2sc([C@@H]3O[C@H](CO)[C@H](O)[C@H](O)[C@H]3O)nc2c1	.	.	-	-	-	.
O=C(N/N=C/c1ccccc1O)C1(O)c2ccccc2-c2ccccc21	0.56µM	?	5.8µM	-	8.2µM	0.79µM
NC(=O)N/N=C/c1ccc(-c2ccc([N+](=O)[O-])cc2)o1	-	-	?	-	-	-
COCCCNC(=O)c1ccc(-n2c(-c3ccccc3)cc3c2CCC(C)C3)cc1 (stereo not drawn)	.	.	16µM	.	?	.
SMILES	RORg inh	ELG1 DNA repair	TDP1 cell noCPT	IL-1B inflam inh	DT40 TDP1 CPT	Gal4-VP16 FLuc
COc1ccc(CNc2nc(NCc3ccc(OC)cc3)c3[nH]cnc3n2)cc1	-	-	29µM	-	?	-
COc1cc(/C=N/O)cc(Br)c1OC	-	-	-	-	-	-
O=C(N/N=C/c1cn[nH]c1-c1ccc(F)cc1)c1ccncc1	-	-	-	-	-	-
C=CCOC(=O)C1=C[C@@H](c2ccccc2)[C@H](CCCO)[C@@H](OCC)O1	-	-	?	-	14.6µM	-
CCOC(=O)/C(C#N)=C/c1c(Oc2cc(C)cc(C)c2)nc2ccccn2c1=O	-	-	-	-	-	?
CN(Cc1ccccc1)C(=O)c1cccc(NC(=O)Cc2cccc([N+](=O)[O-])c2)c1	.	?	23µM	?	?	.
CC1(C)CC(=O)/C(=C(\O)Cc2ccccc2)C(=NCCCCCC(=O)O)C1	-	?	?	-	-	-
Cc1nc(C)n(CC(O)COc2ccc3cc(Br)ccc3c2)n1 (stereo not drawn)	?	.	?	-	?	?
O=C(O)Cn1c(SCCOc2ccc(Cl)cc2)nc2ccccc21	-	-	-	-	-	-
Cc1ccc(Nc2nnc(C)c3ccccc23)c(C)c1	.	.	?	-	-	.
CC(NCC(O)COCCC12CC3CC(CC(C3)C1)C2)c1ccccc1 (stereo not drawn)	13µM	-	15µM	-98	6.5µM	?
